CSC inhib = cancer stem cell inhibition; cancer stem cell-like cells viability, luminescence; inhibition, % at 7.5 µM; actives 1.1% (n = 300,000); AID 2717; in the data active = inhibition above about 75%; tested in HMLE shEcad cells
SKKanGAS inh = SKKanGAS growth inhibition | S. pyogenes SKKanGAS, kanamycin growth, BacTiter-Glo, 6 h | inhibition, % at 7.5 µM | actives 1.3% (n = 300,000) | AID 1662;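 active = mean replicate score, as percent of positive control median, at least 50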;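 note: strain carries kanamycin resistance gene driven by streptokinase promoter and grows in 40 µg/ml kanamycin; loss of luminescence reflects streptokinase promoter inhibition or plain growth inhibition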
NR3A LBD binder = NR3A (human) ligand-binding domain modulation. AID 1259313. Tm shift relative to glycine control, % at 25 µM. NR3A LBD differential scanning fluorimetry, Tm shift; 0% = protein alone, 100% = glycine-bound protein. actives 2.5% (n = 340,000);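 active = melting temperature shift of at least 10% of the positive control shift, at one fixed dose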
Beta apoptosis = beta cell apoptosis inhibition | INS-1E cytokine-induced death, ATP luminescence, 48 h; percent of positive-control rescue, neutral wells zero | protection from apoptosis, % (concentration not given with the values) | actives 0.8% (n = 300,000);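 active = Every replicate reaches about 75%, or at least half do and their mean reaches it too, limit read from the data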;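 note: higher means more ATP so stronger rescue from cytokine killing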
Mdm2-MdmX inh = human Mdm2/MdmX binding inhibition | AID 485346 | actives 3% (n = 330,000) | inhibition, % at 8 µM | O15151+Q00987 | SaOS-2 split-luciferase Mdm2/MdmX complementation, luminescence;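 active = inhibition of at least 50% at 8 µM in the primary screen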
Target sequence (O15151 whole entry, looked up): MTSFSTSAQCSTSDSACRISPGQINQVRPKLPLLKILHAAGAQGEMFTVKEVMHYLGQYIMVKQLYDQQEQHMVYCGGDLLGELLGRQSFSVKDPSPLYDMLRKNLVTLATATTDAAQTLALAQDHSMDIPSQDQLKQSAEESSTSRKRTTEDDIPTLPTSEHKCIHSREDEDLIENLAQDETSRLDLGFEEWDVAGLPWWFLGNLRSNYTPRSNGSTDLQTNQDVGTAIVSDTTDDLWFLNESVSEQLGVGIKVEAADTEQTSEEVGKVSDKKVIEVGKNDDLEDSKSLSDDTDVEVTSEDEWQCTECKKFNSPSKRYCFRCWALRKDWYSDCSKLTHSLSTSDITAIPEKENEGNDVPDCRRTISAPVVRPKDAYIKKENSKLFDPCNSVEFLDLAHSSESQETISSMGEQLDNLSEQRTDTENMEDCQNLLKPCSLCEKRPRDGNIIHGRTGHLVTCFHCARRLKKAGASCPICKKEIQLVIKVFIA
Target sequence (Q00987 whole entry, looked up): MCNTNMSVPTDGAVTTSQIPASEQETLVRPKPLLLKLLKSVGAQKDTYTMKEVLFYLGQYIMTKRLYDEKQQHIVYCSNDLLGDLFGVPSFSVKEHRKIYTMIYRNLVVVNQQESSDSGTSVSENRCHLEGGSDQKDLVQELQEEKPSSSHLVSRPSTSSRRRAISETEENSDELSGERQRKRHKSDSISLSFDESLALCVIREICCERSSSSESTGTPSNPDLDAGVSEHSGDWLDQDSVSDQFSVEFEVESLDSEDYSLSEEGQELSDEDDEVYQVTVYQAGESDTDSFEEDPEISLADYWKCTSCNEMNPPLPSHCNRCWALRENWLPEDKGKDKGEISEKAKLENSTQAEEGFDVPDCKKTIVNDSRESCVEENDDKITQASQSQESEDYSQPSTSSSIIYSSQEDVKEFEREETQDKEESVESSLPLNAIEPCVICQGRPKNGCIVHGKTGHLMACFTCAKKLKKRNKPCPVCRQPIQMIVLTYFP
MPTP inh = permeability transition pore inhibition; inhibition, % at 10 µM; actives 1.4% (n = 360,000); isolated mouse mitochondria, Ca2+ swelling absorbance, 30 min;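 active = inhibition of 50% or more, scaled per plate between neutral and stimulator controls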
MPTP counter = Rhodamine 123 counter-screen of mitochondrial pore hits; shares compounds with MPTP inh; isolated mitochondria, membrane potential, Rhodamine 123 fluorescence; inhibition, % at 10 µM; actives 78% (n = 5,000); AID 624504; in the data active = inhibition above about 22%
MPTP abs DR = MPTP inhibition, dose response swelling confirmation. AID 651561. shares compounds with MPTP inh. isolated mitochondria swelling, absorbance. actives 58% (n = 780). IC50, µM; in the data active = IC50 below about 20 µM
MPTP counter DR = counter-screen for mitochondrial permeability transition pore inhibitors, dose response. shares compounds with MPTP inh. isolated mitochondria counterscreen, fluorescence read-out. IC50, µM. actives 49% (n = 780). AID 651564; in the data active = IC50 below about 80 µM
Numbers stand for hits; - = inactive; . = not tested or not shown. A selection: hits, their analogues and other compounds. The true share with any hit is near 6.9%.

SMILES	CSC inhib	SKKanGAS inh	NR3A LBD binder	Beta apoptosis	Mdm2-MdmX inh	MPTP inh	MPTP counter	others
CCCOC1CCCN(C(=O)c2ccc(OC3CCN(Cc4ccccn4)CC3)cc2)C1 (centres undefined)	-	-	-	-	-	-	.
CCc1ccc(C(=O)/C=C/Nc2ccc(S(=O)(=O)Nc3cnc4ccccc4n3)cc2)cc1	-	-	-	-	-	-	.
CC(C)(C)OC(=O)NCCCCCc1nnc(SCC(=O)Nc2cccc(Cl)c2)o1	-	-	-	-	-	74	57
CCOc1cc(NC(=S)Nc2ccc(Cl)cc2)c(OCC)cc1NC(C)=O	-	-	-	-	-	73.3	99.5
CC(=O)Nc1cccc(NC(=O)c2cc(Cl)ccc2Cl)c1	-	-	-	-	-	-	.
O=[N+]([O-])c1ccc(/C=C/c2nc3ccc([N+](=O)[O-])cc3[nH]2)cc1	-	-	-	-	.	98	64
COc1ccc(/C=C/C(=O)Nc2ccccc2C(=O)NCC(c2ccc(OC)cc2)N(C)C)cc1 (centres undefined)	-	-	-	.	-	76.4	-	MPTP abs DR=12;MPTP counter DR=-
Cc1nc(Nc2ccc(F)cc2)nc(Nc2ccc(F)cc2)c1[N+](=O)[O-]	-	-	-	-	-	-	.
CC(=O)Nc1ccc(NC(=O)C(C)NC(C)c2cccc3ccccc23)cc1 (centres undefined)	-	-	-	-	-	-	.
CCN(CC)c1ccc(C=Nc2cc(C)cc(C)c2)c(O)c1	-	-	-	-	-	-	.
CC(NC(=O)c1ccccc1Cl)C(=O)N1CCN(Cc2ccc3c(c2)OCO3)CC1 (centres undefined)	.	.	-	.	-	-	.
O=C(NNC(=O)c1cccc(O)c1)Nc1ccc([N+](=O)[O-])cc1	-	-	-	-	-	56	36
O=C(Nc1nc(-c2ccccn2)cs1)c1ccc(Br)s1	97.0	-	26.1	85.1	-	53.9	-
Cn1nc(C(F)(F)F)c2cc(C(=O)Nc3ccc(F)c(Cl)c3)sc21	-	-	-	-	-	89	76
CCOC(=O)C1=C(C)N(CCCC(=O)O)C(=O)NC1c1cccc(OC)c1 (centres undefined)	-	-	-	-	-	.	.
COc1ccccc1CNc1nc(NCc2ccc(C)cc2C)c2sccc2n1	.	.	.	.	.	67	102
CCN(CC)S(=O)(=O)c1ccc(O)c(C(=O)OCC(=O)NC23CC4CC(CC(C4)C2)C3)c1	-	.	-	-	-	83	81
CN(C)CCOC(C1CCCCC1)C1CCCCC1	-	-	-	-	-	74	-	MPTP abs DR=15;MPTP counter DR=-
CN(C)c1cccc(C(=O)NNC(=O)C23CC4CC(CC(C4)C2)C3)c1	-	.	-	-	-	-	.
NC(N)=Nc1ccc(C=C2C=Cc3ccccc32)cc1	.	.	-	.	.	58.2	-	MPTP abs DR=3.68;MPTP counter DR=31.3
CCOC(=O)C1(CCOc2ccccc2)CCN(Cc2cccc(OC)c2OC)CC1	-	-	-	.	-	75	33
O=C(Nc1ccc(C(=O)OC[C@@H]2CCCN3CCCC[C@H]23)cc1)c1cccc(Br)c1	-	-	-	-	-	70.3	-	MPTP abs DR=13.5;MPTP counter DR=47.2
Cc1nc2c3ccccc3n(Cc3ccccc3F)c2s1	-	-	-	-	-	-	.
CNC(=S)/N=C/NOCc1ccc(Cl)cc1Cl	-	-	-	.	-	101	95
O=C(Nc1ccc([N+](=O)[O-])cc1)Nc1ccc2[nH]c(=O)[nH]c2c1	-	-	24	-	-	82	71
SMILES	CSC inhib	SKKanGAS inh	NR3A LBD binder	Beta apoptosis	Mdm2-MdmX inh	MPTP inh	MPTP counter	others
[N-]=[N+]=NC[C@H](Cc1ccccc1)N1CC[C@@H](NC(=O)OCc2ccccc2)CCC1=O	-	-	-	-	-	-	.
COc1ccc(NC(=O)NC23CC4(C)CC(C)(CC(C)(C4)C2)C3)cc1	-	-	-	-	-	97	48
COc1ccccc1NC(=O)Nc1nc(CC(=O)N2CCN(c3ccccc3)CC2)cs1	-	-	-	-	-	-	.
Nc1cc(-c2ccc(Cl)cc2)nn1-c1ccccc1	-	-	-	-	-	-	.
CC(=O)c1cccc(N=c2scc(-c3ccc(S(=O)(=O)N4CCOCC4)cc3)n2CCO)c1	-	-	-	75.1	-	97.4	86.8
O=C(Nc1cccc(S(=O)(=O)Nc2ccc(Cl)cc2)c1)c1ccc(Cl)nc1	-	-	21.2	78.7	-	92.0	80.2
COc1ccccc1CNc1nc(NCc2ccccc2)nc2ccsc12	.	.	.	.	.	74	95
O=C(/C=C/c1cn(-c2ccccc2)nc1-c1cccnc1)N1CCCC1	.	-	-	.	.	-	.
CCOC(=O)[C@]12CCCC=C1N(Cc1ccccc1)C(=O)[C@H](CC(=O)NCC13CC4CC(CC(C4)C1)C3)C2	.	.	.	.	.	-	.
Cc1n[nH]c(=O)c2c(NC(=O)CSc3nn(-c4ccc(F)cc4)c(=S)s3)oc(C)c12	-	-	-	-	-	87	84
CCC(CC)NC(=O)Nc1ccc(F)c(Cl)c1	-	-	-	-	-	71	84
CCc1ccc(OCC(=O)Nc2ccc(-c3cc4ccccc4oc3=O)c(OC)c2)cc1	-	-	-	-	-	101.1	96.5
CCC(C)(C)n1nnnc1C(c1ccc(O)cc1)N1CCc2ccccc2C1 (centres undefined)	-	-	-	-	-	-	.
COc1ccc(C2SCCN2C(=S)Nc2cccc(Cl)c2)cc1 (centres undefined)	.	-	15.7	-	-	95.6	94.0
CCOc1ccccc1C(=O)NCC(=O)OCCOc1cccc(Cl)c1	-	-	-	.	-	-	.
COc1cccc(/C=N/n2c(-c3ccco3)nc3ccccc3c2=O)c1OC	-	-	-	-	-	-	.
CN1C(=O)CSc2ccc(NC(=O)NCCC3=CCCCC3)cc21	-	-	-	-	-	75	78
CC(NC(=O)Nc1cccc([N+](=O)[O-])c1)(C(F)(F)F)C(F)(F)F	-	-	-	-	-	106	102
CC(C)CC(=O)NC(=S)Nc1ccc(N2CCN(C(=O)c3cccs3)CC2)cc1	-	-	-	-	-	93.2	63.7
O=C(O)c1ccc(/C=N/Nc2ccc(F)cc2F)cc1	-	-	-	-	-	-	.
O=C(Nc1nc(-c2ccccc2)cs1)c1ccc(Br)o1	-	-	-	-	-	82	21
Cc1nc2ccc(C(=O)NC(C)(C)C)cn2c1N(C)C(=O)CCc1ccccc1	.	.	.	.	.	-	.

Source: PubChem
